# From PubChem BioAssay
# The list is not random: actives were taken first. Their share in the collection is about 10%.
# PNC assembly inh – inhibitors of perinucleolar compartment assembly | PC3M PTB-GFP, PNC prevalence imaging, 16 h; stronger effect = lower value | 140,000 tested, 3.1% active | activity change (PNC), negative = inhibition, % at 10 µM;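 active = readout at or below -70, meaning at least 70% loss of cells showing the perinucleolar compartment, a nuclear body marking cancer cells; inconclusive = readout between -30 and a set limit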;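 note: plate controls were DMSO wells for no effect and camptothecin positive control wells for full effect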
#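 Read-out is percentage of cells bearing a perinucleolar compartment, from automated 20x imaging of fixed, Hoechst-stained PC3M PTB-GFP cells. Cells were seeded 4 h, then exposed 16 h to compound (23 nl of library stock) in duplicate plates.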
# ALDH1A1 inh – inhibitors of human aldehyde dehydrogenase 1A1; Purified ALDH1A1, NADH fluorescence, propionaldehyde substrate; Potency, µM (titrated, usually from 75.3 µM), for inactives: at the top dose activity, negative = inhibition, most hits filed as inhibitors; 220,000 tested, 7.3% active; AID 1030;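 note: potency is the fitted concentration of half-maximal effect; plate controls were no enzyme wells and a reference inhibitor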
# Luc counter – counter-screen: inhibitors of Kinase-Glo firefly luciferase | Q27757 | Kinase-Glo luciferase, ATP luminescence, 8 min | 200,000 tested, 0.28% active | Potency, µM (titrated, usually from 38.3 µM), for the others: top-dose activity change, negative = inhibition, hits mostly inhibitors; active = well fitted inhibition curve with a large enough effect; inconclusive = small, poorly fitted or top-dose-only effect; note: potency is the fitted concentration of half-maximal effect; nearly all actives have a fitted effect of over 60% in size
#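 Compounds were added to a substrate mix at pH 7.2 (50 mM imidazole, 10 uM ATP, within the enzyme's linear range), followed by Kinase-Glo detection reagent; luminescence was measured after 8 minutes at ambient temperature.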
# HPGD inh – blocks human HPGD enzyme activity. Potency, µM, inactives show at the top dose activity change, negative = inhibition, actives largely listed as inhibitors. AID 894. P15428. 150,000 tested, 4.3% active. purified HPGD, NADH fluorescence kinetic, PGE2 substrate; note: potency is the fitted concentration of half-maximal effect
# Target sequence (P15428 whole entry, looked up): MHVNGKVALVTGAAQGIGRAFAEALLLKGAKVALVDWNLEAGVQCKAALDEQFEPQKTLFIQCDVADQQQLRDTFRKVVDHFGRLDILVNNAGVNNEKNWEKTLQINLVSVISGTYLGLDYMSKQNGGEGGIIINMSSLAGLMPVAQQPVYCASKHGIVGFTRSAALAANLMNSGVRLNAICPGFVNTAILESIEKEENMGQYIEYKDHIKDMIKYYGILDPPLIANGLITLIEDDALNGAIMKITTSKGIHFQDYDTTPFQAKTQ
#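 20 nM HPGD preincubated 15 min at room temperature with compound in 50 mM Tris-HCl pH 8, 0.01% Tween 20. Started with 1 mM NAD+ and 30 uM prostaglandin E2; NADH fluorescence (360/450 nm) read 5 times over 30-s intervals, last minus first.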
# Lamin A splicing – modulators of lamin A splicing | HeLa LMNA splicing GFP/RFP minigene ratio, 48 h | Potency, µM (titrated, usually from 46.1 µM), without a hit: at the top dose ratio change, negative = inhibition, most hits filed as inhibitors | 200,000 tested, 0.01% active | AID 1487; active = well fitted inhibition curve with a large enough effect in the signal ratio, with a control signal flat, not every such curve was filed as active; inconclusive = small, poorly fitted or top-dose-only effect, or effect the other way, or a change in a side signal; the % refers to the signal ratio; note: potency is the fitted concentration of half-maximal effect
#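 Read-out is the ratio of GFP to DsRed2 object intensity, acquired by 488 nm laser-scanning cytometry on HeLa lamin A-EGFP minigene reporter cells. Compound incubation 48 hrs at 37 °C in Opti-MEM with 2% FBS; DMSO 0.5% final.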
# IMPase inh – membrane-permeable compound that blocks inositol monophosphatase; CHO-M1 cells, IP1 accumulation, HTRF TR-FRET ratio; inhibition (IP1 accumulation), % at 46.1 µM; 120,000 tested, under 10 active; AID 901; active = well fitted curve in the direction sought with a large enough effect in the signal ratio, not every such curve was filed as active; inconclusive = small, poorly fitted or top-dose-only effect, or a change in a side signal; inactive = no such curve, though single readings can be large or run the other way; the % refers to the signal ratio;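 note: cells stimulated with carbachol in lithium chloride buffer; plate controls were DMSO basal wells for no effect and reference inhibitor wells for full effect; higher means more IMPase inhibition seen as more IP1 and lower FRET ratio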
# Target sequence (P97697 whole entry, looked up): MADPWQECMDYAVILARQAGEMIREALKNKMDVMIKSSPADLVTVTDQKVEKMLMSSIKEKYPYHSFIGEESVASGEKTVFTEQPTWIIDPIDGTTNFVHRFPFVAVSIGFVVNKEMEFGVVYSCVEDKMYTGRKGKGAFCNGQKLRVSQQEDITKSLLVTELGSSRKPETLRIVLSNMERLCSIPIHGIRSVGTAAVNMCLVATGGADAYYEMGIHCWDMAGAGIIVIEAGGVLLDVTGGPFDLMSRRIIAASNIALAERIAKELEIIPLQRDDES
#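 Elevated IP1 in lysates lowers TR-FRET signal (665/620 ratio and 620 channel reported). Cells were CHO-M1, given carbachol (50 uM as added) plus 50mM LiCl, pH 7.4, 30 min, 37C; compounds titrated up to 46 uM; AC50 by Hill equation.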
# * hit, by the source's call; ? = inconclusive; . = not tested or not shown; [ ] = another dose, or the depositor's remark. Unless noted, calls come from the whole dose curve; as a rule, active = well fitted inhibition curve with a large enough effect (not every such curve was filed as active); inconclusive = small, poorly fitted or top-dose-only effect, or another doubt; inactive = no such curve, though single readings can be large or run the other way. Unless noted, % is set by controls: 0 for no effect and ±100 for the full control effect.
SMILES,PNC assembly inh,ALDH1A1 inh,Luc counter,HPGD inh,Lamin A splicing,IMPase inh
Cc1oc(-c2ccc3c(c2)OCCO3)cc1C(=O)NC(CCC(=O)O)C(=O)O (stereo not given),-19,7.9µM*,-2%,14µM*,8%,-6
CCOC(=O)c1c(NC(=O)C2=C(C)NC(=S)NC2c2ccc(CC)cc2)sc(C)c1C (stereo not given),-5,28µM*,-2%,?,?,.
Cc1cc(C)c(-n2[nH]nnc2=S)c(C)c1,.,22µM*,.,.,.,.
COC(=O)CC1=COC2OCC3=CC[C@@H]1C32 (stereo not given in full),.,9%[13.5 µM],.,.,.,.
COCCn1c(Sc2ccc(C)cc2)nc2c1c(=O)[nH]c(=O)n2C,40,13µM*,-2%,-23%,11%,-1
COc1ccc(-n2c(CNc3ccc(C)cc3)nnc2SCc2ccccc2)cc1,?,-8%,2%,-21%,?,.
C(=N/n1c2ccccc2c2ccccc21)/c1ccco1,?,10µM*,0%,-14%,3%,6
Cc1ccccc1N=C1NC(=O)CS1,-5,4%,14%,-6%,6%,4
Cn1c(-c2ccc(Cl)cc2)cnc1NCc1cc2c(cc1[N+](=O)[O-])OCO2,-13,14µM*,-2%,0%,-14%,-1
CC1(C)CC(N(Cc2cccs2)C(=O)c2ccco2)CCO1 (stereo not given),?,10µM*,-2%,-7%,-1%,8
CCOc1ccc2nc(NC(=O)c3cnccn3)sc2c1,-11,-14%,.,.,1%,1
CCOc1ccccc1C1CC(=O)Nc2cc(OC)c(OC)c(OC)c21 (stereo not given),38,?,1%,-18%,5%,3
CCOc1ccc(N2C(=O)CC(NCCc3c[nH]c4ccccc34)C2=O)cc1 (stereo not given),.,11µM*,-1%,.,.,.
Cc1ccc(/C=C(\NC(=O)c2ccccc2)C(=O)NCCc2ccccn2)o1,-9,22µM*,-2%,-18%,2%,.
COc1ccc2c(c1)-c1nc(/N=C/c3c(O)ccc4ccccc34)sc1CC2,-8,18µM*,-3%,?,-19%,.
CC(C)N1C(=O)/C(=C\c2nc3ccccc3c(=O)[nH]2)c2ccccc21,42,13µM*,-1%,-26%,?,.
FC(F)(F)c1ccc(-c2noc(-c3ccccc3)c2I)cc1,.,2%,2%[39.9 µM],-1%,.,.
COc1cccc(-c2csc(N3CCN(C(=S)Nc4ccccc4)CC3)n2)c1,38,1%,0%,-12%,19%[0.0737 µM],4
Cc1cccc(C(=O)OCc2cc(=O)n3nc(C4CC4)sc3n2)c1,.,.,.,.,4%[46 µM],.
C=Cc1cccc(C)c1,.,6%,.,1%,.,.
ClC(=Nc1cccc2ccccc12)N(c1ccccc1)c1ccccc1,.,6%[13.5 µM],0%[7.66 µM],-26%,.,.
O=C(CS(=O)(=O)c1cn(Cc2ccc(F)cc2)c2ccccc12)N1CCCCC1,-100*,?,2%,-22%,?,-13
O=C1/C(=C/c2ccccn2)SC(=S)N1N1CCOCC1,.,4.5µM*,.,.,.,.
O=C1CCCc2c1cc(C(=O)Nc1ccc(Br)cn1)c(=O)n2-c1ccccc1,-8,?,2%,35µM*,5%,4
CC(=O)N1CCc2cc(S(=O)(=O)NC(Cc3ccccc3)C(=O)Nc3cc(C)ccn3)ccc21 (stereo not given),-6,10µM*,0%,-11%,-2%,-5
SMILES,PNC assembly inh,ALDH1A1 inh,Luc counter,HPGD inh,Lamin A splicing,IMPase inh
COc1ccc2c(c1)c1nnc(SCC(=O)N3C(C)CCCC3C)nc1n2C (stereo not given),55,?,5%,11µM*,-21%,4
O=C(CCNC(=O)c1ccccc1Cl)Nc1ccc(Cl)c(C(F)(F)F)c1,-21,6%,1%,22µM*,-3%,.
COc1ccc(NC(=O)C2CCN(S(=O)(=O)c3ccc(OC)c(OC)c3)CC2)c(OC)c1,-121*,-8%,-3%,-6%,-2%,-4
CCOC(=O)C1CCN(C(c2cc3ccc(C)cc3[nH]c2=O)c2nnnn2C2CCCCC2)CC1 (stereo not given),15,?,-5%,-23%,10%,17
CCOC(=O)c1[nH]c2c(c1-c1ccccc1)C(=O)CC(c1ccc(OC)c(OC)c1)C2 (stereo not given),22,13µM*,3%,-2%,?,.
COCCn1nnnc1CN1C2CCCC1CC(NC(C)=O)C2 (stereo not given),-18,6%,-3%,-2%,-4%,-1
O=C(CC1CCCCC1)NCC1CCCO1 (stereo not given),1,-3%,1%,14µM*,2%,16
Cc1ccc(Cl)cc1NC(=O)CCCn1c(=O)c2cccn2c2ccccc21,.,.,.,.,-9%[46 µM],.
COc1ccc(Cl)cc1S(=O)(=O)Nc1cccc(-c2ccc(N3CCOCC3)nn2)c1,.,.,.,.,-12%[46 µM],.
O=C(Cn1cc(C(=O)C2CC2)c2ccccc21)Nc1ccc(Br)cc1,.,.,.,.,.,3
CCOC(=O)c1c(C)nc2sc3c(=O)n(-c4ccc(OC)cc4)nnc3c2c1-c1ccc(OC)cc1,-106*,-9%,-7%,-12%,3%,0
CCOC(=O)c1c(C)n(C)c2ccc(OC)c(NC(=O)CN3CCSCC3)c12,-105*,3%,-6%,-8%,2%,1
Oc1c(Br)cc(Br)cc1CN(Cc1cc(Br)cc(Br)c1O)C1CCCCC1,.,8%[13.5 µM],-6%[7.66 µM],-14%,.,.
CC1CCc2sc(C(=O)N/N=C/c3ccc([N+](=O)[O-])cc3)cc2C1 (stereo not given),?,3%,2%,-11%,-9%,1
CCOc1ccc(C2C(C(=O)Nc3ccccc3)=C(C)Nc3nc(-c4ccccc4)nn32)cc1OC (stereo not given),.,.,.,.,.,-10
COc1ccc2nc3c(cc2c1)Cc1ccccc1-3,.,?,13µM*,?,.,.
COc1ccccc1N1CCN(C(=O)c2oc3ccc(F)cc3c2C)CC1,220,-2%,1%,0%,?,.
